Gal4-VP16 FLuc: VP16 counterscreen qHTS for inhibitors of ROR gamma transcriptional activity. Drosophila S2 Gal4-VP16 UAS-luciferase, luminescence, 20 h. Potency, µM (doses to about 53.6 µM), inactives show at the highest dose activity, negative = inhibition, actives largely listed as inhibitors. 3.5% of 310,000 active. AID 2546, 2010;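 further: Gal4-VP16 expression switched on by copper sulfate through the metallothionein promoter; nearly all actives have a fitted effect of over 50% in size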
RORg inh: qHTS for inhibitors of ROR gamma transcriptional activity; Nuclear receptor ROR-gamma (Mus musculus), P51450; Drosophila S2 Gal4-RORgamma UAS-luciferase reporter, 20 h; 5.4% of 310,000 active; Potency, µM (series often up to 53.6 µM), for inactives: at the highest dose activity change, negative = inhibition, most hits filed as inhibitors; further: nearly all actives have a fitted effect of over 60% in size
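Luminescence from a UAS-regulated Photinus luciferase reporter in stably transfected Drosophila Schneider cells is measured; decreased signal marks ROR gamma inhibition. Fusion expression is induced by 700 uM copper sulfate for 20 hr.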
TDP1 cell noCPT: qHTS for Inhibitors of human tyrosyl-DNA phosphodiesterase 1 (TDP1): qHTS in cells in absence of CPT; AID 686978, 2013; DT40 Tdp1-/- hTDP1 cells, no CPT, ATP luminescence, 48 h; 15% of 420,000 active; Potency, µM (top dose mostly 46.2 µM), inactives show at the top dose activity change, negative = growth inhibition, hits mostly inhibitors; further: nearly all actives have a fitted effect of over 55% in size
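A cellular qHTS used chicken DT40 cells lacking endogenous Tdp1 but carrying stably transfected human TDP1. Compounds were applied without camptothecin, and cell growth kinetics were judged by ATP-dependent luminescence after ≥48 hr.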
12-LOX inh: Primary qHTS assay for inhibitors of human arachidonate 12S-lipoxygenase (ALOX12): Round 2; Polyunsaturated fatty acid lipoxygenase ALOX12 (Homo sapiens), P18054; 1.1% of 580,000 active; Potency, µM (titrated, usually from 108 µM), for inactives: at the highest dose activity change, negative = inhibition, usual class: inhibitors; AID 1671190, 2021; purified 12hLO, xylenol orange hydroperoxide absorbance
Target sequence (P18054 whole entry, looked up): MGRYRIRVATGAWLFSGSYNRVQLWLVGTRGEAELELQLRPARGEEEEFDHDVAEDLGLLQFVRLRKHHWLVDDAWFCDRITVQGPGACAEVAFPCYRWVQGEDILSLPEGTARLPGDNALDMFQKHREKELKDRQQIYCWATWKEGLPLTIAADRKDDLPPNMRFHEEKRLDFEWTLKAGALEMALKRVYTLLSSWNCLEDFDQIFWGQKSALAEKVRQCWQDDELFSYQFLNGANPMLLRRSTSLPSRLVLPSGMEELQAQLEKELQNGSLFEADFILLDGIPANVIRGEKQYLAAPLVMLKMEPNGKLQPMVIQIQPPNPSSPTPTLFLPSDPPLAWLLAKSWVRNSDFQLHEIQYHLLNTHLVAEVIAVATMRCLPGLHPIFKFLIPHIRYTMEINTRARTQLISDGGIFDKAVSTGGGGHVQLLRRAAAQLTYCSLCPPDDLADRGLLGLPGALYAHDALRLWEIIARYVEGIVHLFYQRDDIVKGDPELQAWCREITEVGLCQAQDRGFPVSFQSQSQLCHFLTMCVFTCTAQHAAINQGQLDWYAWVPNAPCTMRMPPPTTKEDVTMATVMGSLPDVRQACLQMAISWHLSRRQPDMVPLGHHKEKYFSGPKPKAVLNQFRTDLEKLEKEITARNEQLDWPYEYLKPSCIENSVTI
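Purified human 12hLO at 150 nM in 25 mM Hepes, 0.01% Triton X-100, pH 7.0, preincubated 15 min at room temperature with compound. Reaction started with 40 uM arachidonic acid, 30 min at room temperature. Hydroperoxide measured by Fe-xylenol orange, 573/405 nm absorbance ratio.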
ELG1 DNA repair: qHTS screen for small molecules that inhibit ELG1-dependent DNA repair in human embryonic kidney (HEK293T) cells expressing luciferase-tagged ELG1; HEK293T ELG1-luciferase reporter, luminescence, 16 h; DNA damage induced by 5-fluorouridine; Potency, µM (titrated, usually from 46.1 µM), for inactives: top-dose activity change, negative = inhibition, usual class: inhibitors; 2.3% of 330,000 active; AID 504467, 2011; further: nearly all actives have a fitted effect of over 55% in size
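Cells (2,000 per well) received 5-fluorouridine plus test compound or DMSO and were incubated 16 hr at 37 °C, 5% CO2. Luciferase activity was read by luminescence 30 min after ONE-Glo addition; signal suppression marked inhibition of damage-induced ELG1 function.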
DT40 TDP1 CPT: qHTS for Inhibitors of human tyrosyl-DNA phosphodiesterase 1 (TDP1): qHTS in cells in presence of CPT; chicken DT40 Tdp1-/-;hTDP1 cells + 20 nM CPT, ATP luminescence, 48 h; Potency, µM (series often up to 46.2 µM), for inactives: at the highest dose activity change, negative = growth inhibition, usual class: inhibitors; 12% of 420,000 active; further: nearly all actives have a fitted effect of over 55% in size
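Chicken DT40 Tdp1-/- cells complemented with human TDP1, 400 cells/well, exposed to compounds plus 20 nM camptothecin for at least 48 h at 37 C; viability read as ATP content by CellTiter-Glo luminescence.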
Starred values were filed as active, the others as inactive; [ ] = another dose, or the depositor's remark. Rows were chosen to be rich in hits. Some 15% of all compounds tested hit in one or more screens of this group. The call rests on the fitted dose curve; in most records, active means well fitted curve in the direction sought with a large enough effect; inconclusive means small, poorly fitted or top-dose-only effect, or another doubt; inactive means no such curve, though single readings can be large; an effect the other way counts as inactive or inconclusive. On the % scale 0 is the no-effect control and ±100 the full control effect; potency means the concentration at half of the fitted maximal effect.

CCCCNC(=O)C1=C(N)C(C(=O)Nc2ccc(C)c(S(=O)(=O)N3CCCCC3)c2)SC1=Nc1ccc(C)cc1C (centres undefined) was read as Gal4-VP16 FLuc inconclusive, RORg inh 3.2%, TDP1 cell noCPT 23.1µM*, 12-LOX inh -33.9%, ELG1 DNA repair -33.8% and DT40 TDP1 CPT 23.1µM*.
For COc1ccc(CNC(=O)c2cccc(OCc3ccccc3)c2)cc1 the results were 12-LOX inh 6.2%.
For O=C(Nc1cccc(S(=O)(=O)N2CCCCC2)c1)C1CC(=O)N(C2CCCC2)C1 (centres undefined) the results were 12-LOX inh 2.4%.
COc1cc(C(=O)NCCNC(=O)c2cn(C)c3ccccc23)cc(OC)c1OC was read as 12-LOX inh 9.4%.
For CCOc1ccc(NC(=O)Cn2c(=O)oc3cc(S(=O)(=O)N4CCCCCC4)ccc32)cc1 the results were TDP1 cell noCPT 20.6µM*, 12-LOX inh -22.6% and DT40 TDP1 CPT 20.6µM*.
For C=CCOc1ccccc1C(=O)/C=C1/C(=O)Nc2ccccc21 the results were Gal4-VP16 FLuc 12.6µM*, RORg inh 5.62µM*, TDP1 cell noCPT 2.91µM*, 12-LOX inh -11.6%, ELG1 DNA repair 1.3% and DT40 TDP1 CPT 5.8µM*.
For CC(=O)NCCNC(=O)Cc1c[nH]c2ccccc12 the results were 12-LOX inh -6.9%.
CC(C)Cc1cc(C(=O)Nc2sc3c(c2C#N)CCCC3)no1 was read as Gal4-VP16 FLuc -5.1%, RORg inh 2.9%, TDP1 cell noCPT -11.3%, 12-LOX inh 3.0%, ELG1 DNA repair 21.2% and DT40 TDP1 CPT -16.1%.
For CC(C)N1CCN(CCN2CC3(CCN(C(=O)CCN)CC3)OC2=O)CC1 the results were 12-LOX inh 17.8µM*.
Screening COc1ccccc1Nc1nc(N)nc(CN2CCN(c3ccccc3F)CC2)n1 returned Gal4-VP16 FLuc 7.94µM*, RORg inh 1.78µM*, TDP1 cell noCPT -16.6%, 12-LOX inh -3.6%, ELG1 DNA repair -13.1% and DT40 TDP1 CPT inconclusive.
For CCOC(=O)C1(Cc2cccc(OC)c2)CCN(CC2CC=CCC2)CC1 (centres undefined) the results were Gal4-VP16 FLuc 12.0%, RORg inh -14.2%, TDP1 cell noCPT 23.1µM*, 12-LOX inh 12.3%, ELG1 DNA repair inconclusive and DT40 TDP1 CPT inconclusive.
For Cc1ccc(NC(=O)c2cc3nc(C)cc(C)n3n2)cc1 the results were Gal4-VP16 FLuc 10µM*, RORg inh 6.31µM*, TDP1 cell noCPT 0.4%, 12-LOX inh 3.5%, ELG1 DNA repair inconclusive and DT40 TDP1 CPT -4.5%.
For COc1ccc(N2CCN(Cc3nc(N)nc(Nc4ccccc4OC)n3)CC2)cc1 the results were Gal4-VP16 FLuc 4.8%, RORg inh inconclusive, TDP1 cell noCPT inconclusive, 12-LOX inh 0.0%, ELG1 DNA repair -12.5% and DT40 TDP1 CPT inconclusive.
CC(=O)Nc1c(-c2ccccc2)c(C)nn1-c1ccc(C(=O)N2CCN(C3CCCCC3)CC2)cc1 was read as 12-LOX inh -21.4%.
For CCCc1noc(C(C)Sc2nc(C3CC3)nc3ccccc23)n1 (centres undefined) the results were 12-LOX inh 17.5%.
Screening CC(C)(C)OC(=O)N1CC=C2C(C#N)=C(N)C(C#N)(C#N)[C@H](c3cccnc3)[C@H]2C1 returned Gal4-VP16 FLuc 11.4%, RORg inh inconclusive, TDP1 cell noCPT inconclusive, 12-LOX inh 4.8%, ELG1 DNA repair inconclusive and DT40 TDP1 CPT -26.7%.
For Cn1ccc(CN2CCn3c(nn(-c4ccc(F)cc4F)c3=O)C2)c1 the results were 12-LOX inh 12.3%.
CCOc1ccccc1CNC(=O)CCCN1C(=O)COc2ccc(C)cc21 was read as TDP1 cell noCPT 18.4µM*, 12-LOX inh -8.1% and DT40 TDP1 CPT inconclusive.
Screening CCN(C)C(=O)Cn1c(Cc2ccccc2)nn(-c2ccccc2OC)c1=O returned 12-LOX inh -27.2%.
Cn1cc(C(=O)N2CCN(S(=O)(=O)c3cc(F)ccc3F)CC2)c2ccccc21 was read as 12-LOX inh 0.7%.
For CC[C@H]1CN(S(=O)(=O)c2c(C)noc2C)CC[C@H]1CC(=O)Nc1nccs1 the results were 12-LOX inh -3.2%[176 µM].
CCOc1ccc2nc(SC3CC(=O)N(c4ccc(OC)cc4OC)C3=O)sc2c1 (centres undefined) was read as Gal4-VP16 FLuc inconclusive, RORg inh 7.08µM*, TDP1 cell noCPT 3.26µM*, 12-LOX inh -10.9%, ELG1 DNA repair inconclusive and DT40 TDP1 CPT 4.61µM*.
CC1CCCN(c2ccc(C(=O)Nc3cccnc3)cc2[N+](=O)[O-])C1 (centres undefined) was read as Gal4-VP16 FLuc -9.7%, RORg inh inconclusive, TDP1 cell noCPT inconclusive, 12-LOX inh -4.2%, ELG1 DNA repair 14.6µM* and DT40 TDP1 CPT 16.4µM*.
Screening O=C(CN1CCN(C(=O)c2ccc(OCc3cn4ccccc4n3)cc2)CC1)Nc1cccc(F)c1 returned TDP1 cell noCPT 14.6µM*, 12-LOX inh 4.1%, ELG1 DNA repair inconclusive and DT40 TDP1 CPT 23.1µM*.
`Cc1ccc(N(CC(O)CN2CCCCC2)S(=O)(=O)c2ccc3ccccc3c2)cc1` (centres undefined) gave 12-LOX inh -11.7%.
For O=C(NCC1(c2ccccc2)CCCC1)c1ccc(S(=O)(=O)N2CCOCC2)cc1 the results were 12-LOX inh -27.6%.
Screening COc1ccc(C(=O)NC(=S)NCc2ccc(-c3nc4ccccc4o3)cc2)cc1OC returned Gal4-VP16 FLuc 2.51µM*, RORg inh 1.26µM*, TDP1 cell noCPT -21.5%, 12-LOX inh -10.1%, ELG1 DNA repair 16.7% and DT40 TDP1 CPT -21.9%.
